PubChem BioAssay (NCATS)
Values joined by “and” are separate entries in the source; they are usually repeats but may differ in a detail not shown here. Equal values may be shown once. Inconclusive results are not listed. Active and inactive are the calls of the source. Unless noted, calls follow the shape of the dose curve; as a rule, active = well fitted curve in the direction sought with a large enough effect; inconclusive = small, poorly fitted or top-dose-only effect, or another doubt; inactive = no such curve, though single readings can be large; an effect the other way counts as inactive or inconclusive.

Experiments:
[1] = qHTS assay to identify small molecule inhibitors of chordoma cells - UCH-1 (AID 1259355); also: nearly all actives have a fitted effect of over 55% in size; also: potency is read from the fitted curve at half-maximal effect; series mostly up to about 46 µM
Summary of the method: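 Luminescent ATP read-out (CellTiter-Glo, 30min at room temperature) measured viability of UCH-1 cells exposed for 48hr to test drugs at 15 concentrations, co-dosed with a five-agent combination of auranofin, camptothecin, doxorubicin, rubitecan and topotecan.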

[2] = qHTS assay to identify small molecule inhibitors of chordoma cells - UCH-2 (AID 1259356); also: potency is read from the fitted curve at half-maximal effect
[3] = P-glycoprotein substrates identified in KB-8-5-11 adenocarcinoma cell line, qHTS therapeutic library screen (AID 1346987); also: nearly all actives have a fitted effect of over 65% in size; also: potency is read from the fitted curve at half-maximal effect
Summary of the method: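 KB-8-5-11: colchicine-selected sub-line of KB-3-1 over-expressing P-gp; assay medium lacked colchicine. 72 h drug exposure at 37 degree C, CellTiter-Glo.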

[4] = qHTS assay for measurement of the activity of small molecule inhibitors on Zika virus induced Caspase-3 activity in human astrocytoma cells (AID 1224859)
Summary of the method: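 Caspase activation in ZIKV-infected SNB-19 cells (2 FFU/cell, 6 h) measured by Caspase-Glo 3/7 luminescence after 30 min RT; compound pre-incubated 1 h; normalised to uninfected and infected controls.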

[5] = molecular target: Atrial natriuretic peptide receptor 2 (Homo sapiens) (UniProt P20594); test: Natriuretic polypeptide receptor (hNpr2) antagonism - Pilot subtype selectivity assay (AID 1347050; calls by dose curve)
Summary of the method: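 cGMP-sensor HEK293/hNpr2 cells; 2% GloSensor reagent 2 h RT; compounds 30 min; baseline luminescence read; 1 nM hNppC agonist 20 min RT; final luminescence read by CCD camera. Antagonism = reduced post-agonist signal.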

[6] = molecular target: Parathyroid hormone/parathyroid hormone-related peptide receptor (Homo sapiens) (UniProt Q03431); test: qHTS for PTHR1 Agonists: Optimization Screen against the NCGC LOPAC library (AID 1347079);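 also: GloSensor cAMP luminescence in HEK-293 GP2 cells expressing human PTHR1 with IBMX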
Summary of the method: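 Compounds were tested across a qHTS titration. PTHR1-expressing GP2 cells report cAMP rises via GloSensor luminescence after 1 hr compound exposure at 37C with IBMX present.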

[7] = NS1 protein of Zika virus - qHTS assay to identify small molecule inhibitors in human HEK 293 cells (AID 1347053); also: nearly all actives have a fitted effect of over 55% in size; also: potency is read from the fitted curve at half-maximal effect
Summary of the method: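 Following 20 h seeding, HEK 293 cells took compound, then 1 h later ZIKV MR766 (MOI = 0.5). Incubation ran 24 h at 37 C before TR-FRET detection of NS1; a drop in signal indicates inhibition.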

[8] = qHTS of pediatric cancer cell lines to identify multiple opportunities for drug repurposing: Primary screen for TC32 cells (AID 1347089); also: nearly all actives have a fitted effect of over 60% in size; also: potency is read from the fitted curve at half-maximal effect
Summary of the method: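 Luminescent ATP read-out (CellTiter-Glo) of metabolically active TC32 cells after 48 h exposure. Concentration-response curves came from 11-point (MIPE, 0.78 nM–46 µM) or 8-point (NPC, 0.59 nM–46 µM) primary titrations; follow-up used 11 points.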

[9] = qHTS of pediatric cancer cell lines to identify multiple opportunities for drug repurposing: Primary screen for DAOY cells (AID 1347090); also: nearly all actives have a fitted effect of over 55% in size; also: potency is read from the fitted curve at half-maximal effect
Summary of the method: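 Eight- or eleven-point concentration series, 48 h treatment at 37 degrees C in growth media; readout CellTiter-Glo luminescence. Potency and efficacy were taken from the concentration-response curves.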

[10] = molecular target: Atrial natriuretic peptide receptor 1 (Homo sapiens) (UniProt P16066); test: Natriuretic polypeptide receptor (hNpr1) antagonism - Pilot screen (AID 1347049; calls by dose curve;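 also: agonist-evoked cGMP luminescence read 20 min after hNppA addition; series mostly up to about 58 µM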)
Summary of the method: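 HEK293 cells co-expressing hNpr1 and the GloSensor pGS-40F cGMP luciferase sensor were preloaded with 2% GloSensor reagent for 2 h. Compounds were added for 30 min at room temperature, then cells were stimulated with 0.1 nM hNppA for 20 min before luminescence readout.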

[11] = Natriuretic polypeptide receptor (hNpr1) antagonism - Pilot counterscreen GloSensor control cell line (AID 1347045; calls by dose curve; also: series mostly up to about 38 µM)
Summary of the method: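 HEK293 cells carrying the GloSensor cGMP sensor (GIP/pGS-40F) were loaded with 2% GloSensor reagent for 2 h, exposed to compounds for 30 min, and then stimulated with 50 uM sodium nitroprusside for 20 min at room temperature.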

[12] = molecular target: T1, Tyrosine-protein phosphatase non-receptor type substrate 1 (Homo sapiens) + Leukocyte surface antigen CD47 (Homo sapiens) (UniProt P78324+Q08722); test: CD47-SIRPalpha protein protein interaction - LANCE assay qHTS validation (AID 1347057; active = well fitted curve in the direction sought with a large enough effect in the signal ratio, with a control signal flat, not every such curve was filed as active; the % refers to the signal ratio; also: series mostly up to about 38 µM)
Summary of the method: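 First, His-tagged CD47 and Eu-labelled anti-His antibody met the compound for 30 min; next, site-specifically biotinylated SIRPalpha was added for 30 min; finally streptavidin-APC was added before reading the TR-FRET ratio.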

[13] = molecular target: T1, Tyrosine-protein phosphatase non-receptor type substrate 1 (Homo sapiens) + Leukocyte surface antigen CD47 (Homo sapiens); test: CD47-SIRPalpha protein protein interaction - HTRF assay qHTS validation (AID 1347058; active = well fitted curve in the direction sought with a large enough effect in the signal ratio, not every such curve was filed as active; the % refers to the signal ratio; also: series mostly up to about 38 µM)
Summary of the method: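 TR-FRET read (Ch1/Ch2 ratio) of soluble extracellular CD47 and Avi-biotinylated SIRPalpha domains in PBS pH 7.4 with 0.05% IGEPAL; 7-point compound titration. Sequential 30 min room-temperature steps; non-biotinylated SIRPalpha as control inhibitor.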

[14] = molecular target: T1, Tyrosine-protein phosphatase non-receptor type substrate 1 (Homo sapiens) + Leukocyte surface antigen CD47 (Homo sapiens); test: CD47-SIRPalpha protein protein interaction - Alpha assay qHTS validation (AID 1347059);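 also: bead proximity luminescence from CD47 binding SIRPalpha after compound preincubation with SIRPalpha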
Summary of the method: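 Soluble extracellular domains: Avi-tag biotinylated SIRPalpha (25 nM) preincubated 30 min RT with compound, then 6His-CD47 (12.5 nM) 30 min; Ni-NTA acceptor and streptavidin donor beads (10 ug/mL) 30 min, AlphaScreen read. PBS pH 7.4, 0.05% IGEPAL.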

Measured: Potency

T1 sequence (P78324 whole entry, looked up): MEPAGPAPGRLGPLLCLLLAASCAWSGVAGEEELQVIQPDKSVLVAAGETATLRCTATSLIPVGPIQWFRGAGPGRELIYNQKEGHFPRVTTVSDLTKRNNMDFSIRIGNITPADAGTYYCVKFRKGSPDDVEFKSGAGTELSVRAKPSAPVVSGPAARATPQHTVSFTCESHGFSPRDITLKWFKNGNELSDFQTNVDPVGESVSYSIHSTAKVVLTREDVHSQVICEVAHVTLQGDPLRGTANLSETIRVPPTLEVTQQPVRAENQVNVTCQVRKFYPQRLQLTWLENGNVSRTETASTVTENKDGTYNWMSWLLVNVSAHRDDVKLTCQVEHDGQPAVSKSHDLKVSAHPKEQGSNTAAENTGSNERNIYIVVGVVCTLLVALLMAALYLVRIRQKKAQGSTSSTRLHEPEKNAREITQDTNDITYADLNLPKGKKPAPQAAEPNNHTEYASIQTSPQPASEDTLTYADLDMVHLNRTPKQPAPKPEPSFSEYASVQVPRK
T1 sequence (Q08722 whole entry, looked up): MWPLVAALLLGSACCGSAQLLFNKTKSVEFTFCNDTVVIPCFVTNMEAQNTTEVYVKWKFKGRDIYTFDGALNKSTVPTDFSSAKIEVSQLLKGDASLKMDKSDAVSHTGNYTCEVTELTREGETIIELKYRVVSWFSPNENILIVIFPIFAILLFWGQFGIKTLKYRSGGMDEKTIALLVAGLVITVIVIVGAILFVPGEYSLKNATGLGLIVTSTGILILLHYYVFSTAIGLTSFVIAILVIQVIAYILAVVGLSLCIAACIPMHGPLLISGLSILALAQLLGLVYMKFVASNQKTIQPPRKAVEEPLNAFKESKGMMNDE
Sequence of Atrial natriuretic peptide receptor 1 (Homo sapiens) (P16066 whole entry, looked up): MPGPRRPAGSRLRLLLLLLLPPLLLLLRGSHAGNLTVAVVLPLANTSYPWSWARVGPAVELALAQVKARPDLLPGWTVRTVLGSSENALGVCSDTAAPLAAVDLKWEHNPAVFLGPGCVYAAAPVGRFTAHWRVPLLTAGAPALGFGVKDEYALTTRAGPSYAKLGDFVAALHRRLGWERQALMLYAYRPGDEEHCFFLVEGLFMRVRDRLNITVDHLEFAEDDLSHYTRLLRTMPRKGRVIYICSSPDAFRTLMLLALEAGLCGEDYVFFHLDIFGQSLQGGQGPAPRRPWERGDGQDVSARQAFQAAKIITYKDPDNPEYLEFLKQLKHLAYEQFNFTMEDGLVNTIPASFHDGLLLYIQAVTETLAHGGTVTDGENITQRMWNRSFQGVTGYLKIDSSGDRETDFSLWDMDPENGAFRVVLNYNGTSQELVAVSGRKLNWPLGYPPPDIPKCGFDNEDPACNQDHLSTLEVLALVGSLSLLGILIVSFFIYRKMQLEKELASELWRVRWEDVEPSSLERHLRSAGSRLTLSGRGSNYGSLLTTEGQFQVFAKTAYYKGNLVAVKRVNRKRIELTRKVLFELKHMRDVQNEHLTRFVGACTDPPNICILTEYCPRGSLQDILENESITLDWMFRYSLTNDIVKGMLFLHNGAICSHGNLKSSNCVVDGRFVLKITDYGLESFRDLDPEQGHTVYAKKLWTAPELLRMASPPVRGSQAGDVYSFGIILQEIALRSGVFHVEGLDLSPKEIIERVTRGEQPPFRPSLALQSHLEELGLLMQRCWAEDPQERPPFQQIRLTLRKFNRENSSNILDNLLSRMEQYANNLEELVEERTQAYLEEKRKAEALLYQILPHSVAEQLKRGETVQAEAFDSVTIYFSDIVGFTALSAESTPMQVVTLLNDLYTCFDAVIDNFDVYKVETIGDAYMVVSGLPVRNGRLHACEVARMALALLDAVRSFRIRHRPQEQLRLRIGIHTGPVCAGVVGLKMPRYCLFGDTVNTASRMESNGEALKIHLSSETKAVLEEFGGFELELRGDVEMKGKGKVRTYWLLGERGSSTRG
Sequence of Parathyroid hormone/parathyroid hormone-related peptide receptor (Homo sapiens) (Q03431 whole entry, looked up): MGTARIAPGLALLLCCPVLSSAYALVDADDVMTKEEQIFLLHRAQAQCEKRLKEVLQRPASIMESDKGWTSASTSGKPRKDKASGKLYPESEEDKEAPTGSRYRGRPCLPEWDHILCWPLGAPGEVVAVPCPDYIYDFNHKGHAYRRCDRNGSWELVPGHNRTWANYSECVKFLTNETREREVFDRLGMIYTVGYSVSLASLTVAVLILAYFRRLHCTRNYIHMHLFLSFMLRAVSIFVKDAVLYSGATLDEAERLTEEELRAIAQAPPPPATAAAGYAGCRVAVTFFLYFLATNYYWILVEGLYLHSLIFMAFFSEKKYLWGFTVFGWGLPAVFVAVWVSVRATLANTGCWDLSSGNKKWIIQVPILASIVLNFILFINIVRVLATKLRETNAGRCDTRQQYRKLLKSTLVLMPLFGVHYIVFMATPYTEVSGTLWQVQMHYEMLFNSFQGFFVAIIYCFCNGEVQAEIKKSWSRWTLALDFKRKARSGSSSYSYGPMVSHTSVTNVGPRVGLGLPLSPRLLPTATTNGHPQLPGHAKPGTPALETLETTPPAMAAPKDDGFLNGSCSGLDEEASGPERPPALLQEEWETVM
Sequence of Atrial natriuretic peptide receptor 2 (Homo sapiens) (P20594 whole entry, looked up): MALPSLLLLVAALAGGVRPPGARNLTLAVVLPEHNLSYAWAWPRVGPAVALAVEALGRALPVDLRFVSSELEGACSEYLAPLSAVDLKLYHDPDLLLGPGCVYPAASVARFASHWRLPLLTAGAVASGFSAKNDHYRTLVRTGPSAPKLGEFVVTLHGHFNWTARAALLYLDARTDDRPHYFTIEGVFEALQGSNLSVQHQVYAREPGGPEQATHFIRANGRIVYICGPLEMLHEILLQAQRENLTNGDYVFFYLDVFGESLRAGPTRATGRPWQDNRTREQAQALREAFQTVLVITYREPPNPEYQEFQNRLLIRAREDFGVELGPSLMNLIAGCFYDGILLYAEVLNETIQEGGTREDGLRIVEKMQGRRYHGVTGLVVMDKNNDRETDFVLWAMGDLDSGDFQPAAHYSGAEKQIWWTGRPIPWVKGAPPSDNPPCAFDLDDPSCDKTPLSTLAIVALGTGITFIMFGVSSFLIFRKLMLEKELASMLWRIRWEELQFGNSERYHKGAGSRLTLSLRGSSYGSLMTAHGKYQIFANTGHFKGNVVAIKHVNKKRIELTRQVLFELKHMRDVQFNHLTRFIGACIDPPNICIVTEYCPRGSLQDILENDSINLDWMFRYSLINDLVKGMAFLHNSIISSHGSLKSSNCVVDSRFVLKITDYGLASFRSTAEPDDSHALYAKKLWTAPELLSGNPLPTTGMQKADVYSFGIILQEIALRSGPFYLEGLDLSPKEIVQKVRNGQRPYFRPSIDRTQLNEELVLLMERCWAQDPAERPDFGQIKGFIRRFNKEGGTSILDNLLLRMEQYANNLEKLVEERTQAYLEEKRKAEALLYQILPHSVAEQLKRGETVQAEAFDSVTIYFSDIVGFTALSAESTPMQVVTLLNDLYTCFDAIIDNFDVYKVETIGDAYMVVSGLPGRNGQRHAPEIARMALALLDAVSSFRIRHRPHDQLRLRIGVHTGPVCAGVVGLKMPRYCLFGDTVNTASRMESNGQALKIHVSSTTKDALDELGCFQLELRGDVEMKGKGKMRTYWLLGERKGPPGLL

CC[C@H]1OC(=O)[C@H](C)[C@@H](O[C@H]2C[C@@](C)(OC)[C@@H](O)[C@H](C)O2)[C@H](C)[C@@H](O[C@@H]2O[C@H](C)C[C@H](N(C)C)[C@H]2O)[C@](C)(O)C[C@@H](C)C(=O)[C@H](C)[C@@H](O)[C@]1(C)O
inactive: [1] | [2] | [3]

CC(=O)[C@]1(O)Cc2c(O)c3c(c(O)c2[C@@H](O[C@H]2C[C@H](N)[C@H](O)[C@H](C)O2)C1)C(=O)c1c(O)cccc1C3=O
active: [1] 1.58 µM | [2] 20.6 µM | [3] 5.17 µM and 4.11 µM

CC1(C)[C@@H](O)CC[C@]2(C)[C@H]3C(=O)C=C4[C@@H]5C[C@@](C)(C(=O)O)CC[C@]5(C)CC[C@@]4(C)[C@]3(C)CC[C@@H]12
inactive: [1] | [2] | [3]

C=CCN1C(=O)C(CC(C)C)NC1=S (stereo not drawn)
inactive: [1] | [2] | [3]

C[C@@H](NC(=O)/C(C#N)=C/c1ccc(O)c(O)c1)c1ccccc1
inactive: [4] | [5] | [6]

COC(=O)Nc1nc2ccc(C(=O)C3CC3)cc2[nH]1
inactive: [4] | [7]
active: [8] 1.33 µM | [9] 1.06 µM

N=C1N=C(N)c2cc3ccccc3cc21
active: [9] 24.3 µM
inactive: [8]

CCNC(=O)[C@H]1O[C@@H](n2cnc3c(N)nc(NCCc4ccc(CCC(=O)O)cc4)nc32)[C@H](O)[C@@H]1O
inactive: [3] | [10] | [5] | [6]

C=CC(=O)c1ccc(CCCCCC)cc1
inactive: [6]

O=Cc1ccc(O)c(O)c1O
inactive: [7] | [8] | [9]

Oc1ccc(C2CNCc3sccc32)cc1O (stereo not drawn)
inactive: [11] | [10] | [5] | [7] | [12] | [13] | [14] | [6]

COc1cc(CNC(=O)CCCC/C=C/C(C)C)ccc1O
inactive: [1] | [2] | [3]

N#C/C(=C\c1c[nH]c2ccccc12)C(=O)c1ccc(O)c(O)c1
inactive: [11] | [10] | [5] | [6]

CCN(CC)c1ncnc2c1ncn2[C@@H]1O[C@H](COP(=O)(O)OP(=O)(O)C(Br)(Br)P(=O)(O)O)[C@@H](O)[C@H]1O
inactive: [11] | [10] | [5] | [7] | [12] | [13] | [14] | [6]

O=C(O)Cc1ccc(-c2ccccc2)cc1
inactive: [1] | [2] | [3] | [7] | [8] | [9]

COc1cc(/C=C/C(=O)N2CCN(CC(=O)N3CCCC3)CC2)cc(OC)c1OC
inactive: [1] | [2] | [3]

CC1(C)C[C@@H]1C(=O)N/C(=C\CCCCSC[C@H](N)C(=O)O)C(=O)O
inactive: [1] | [2] | [3]

C[N+](C)(C)CC(=O)[O-]
inactive: [11] | [10] | [5] | [6]

NC(=S)NCCC[C@H](N)C(=O)O
inactive: [11] | [10] | [5] | [6]

O=C(O)c1cc(O)c(O)c(O)c1
inactive: [1] | [2] | [3] | [7] | [8] | [9]

Nc1ccc(O)c(C(=O)O)c1
inactive: [1] | [2] | [3] | [7] | [8] | [9]

N#C/C(=C\c1ccc(O)c(O)c1)C(=O)NCc1ccccc1
inactive: [10] | [5]

CN1CCC[C@H]1c1cccnc1
inactive: [10] | [5] | [6]

N.N.O=C(O)C1(C(=O)O)CCC1.[Pt]
inactive: [11] | [10] | [5] | [6]

NC(=O)C1=CN(C2OC(COP(=O)(O)OP(=O)(O)OC[C@H]3O[C@@H](n4cnc5c(N)ncnc54)[C@H](OP(=O)(O)O)[C@@H]3O)C(O)C2O)C=CC1 (stereo partly drawn)
inactive: [11] | [10] | [5] | [7] | [12] | [13] | [14] | [6]

COC(=O)c1nc(Cl)c(Cl)nc1N
active: [8] 3.33 µM | [9] 1.33 µM

Nc1c(CC(=O)O)cccc1C(=O)c1ccc(Br)cc1
inactive: [1] | [2] | [3] | [7] | [8] | [9]

CCCCC1C(=O)N(c2ccccc2)N(c2ccc(O)cc2)C1=O (stereo not drawn)
active: [7] 3.98 µM | [9] 5.31 µM
inactive: [1] | [2]

CNCC[C@H](Oc1ccc(C(F)(F)F)cc1)c1ccccc1
inactive: [7] | [6]

CN(C)CCCO[C@@H]1[C@H]2OC(C)(C)O[C@H]2O[C@@H]1[C@H](O)CO
inactive: [10] | [5] | [6]

COc1cc(/C=C/C(=O)CC(=O)/C=C/c2ccc(O)c(OC)c2)ccc1O
inactive: [1] | [2] | [3]

NCCNC(=O)c1ncsc1-c1cccc(F)c1
inactive: [11] | [5] | [6]

C[N+]1(C)[C@@H]2CC(OC(=O)[C@H](CO)c3ccccc3)C[C@H]1[C@@H]1O[C@@H]12 (stereo partly drawn)
inactive: [7] | [8] | [9]

NCCO
inactive: [3] | [8] | [9]

CCOc1ccc2nc(S(N)(=O)=O)sc2c1
inactive: [2] | [3] | [7] | [8] | [9]

C[C@H](O)[C@H](O)[C@H]1CNc2nc(N)[nH]c(=O)c2N1
inactive: [1] | [2] | [3]
